# Measurements: ChEMBL document CHEMBL3988442, “University of Dundee, Small-Polar-MMV Screening Library” (2021)
# Hit rate of the full screen: of about 48,000 compounds, about 13,000 (27%) showed an effect of 50% or more. The list shows a part of the results.
# Test system: Wolbachia pipientis
# Test: Anti-Wolbachia Cell-Based Screen
# Type: functional
# Design: scale not given: in the data most compounds retested in dose-response had high values
# Conditions: 5 µM
row,Structure (SMILES),Percent Effect [%]
1,Cc1nc(CN2CCCC(CCc3ccccc3C)C2)c[nH]1 (stereo not drawn),4.75
2,COCCNC(=O)[C@H]1C[C@@H]2CCN(c3ccncn3)C[C@H]2O1.O=C(O)C(F)(F)F,90.71
3,O=C(c1ccc(SC(F)F)cc1)N1CCOCC1c1ncon1 (stereo not drawn),2.35
4,Cc1ccc(CN2CCC[C@]3(C(=O)O)CN(C)C[C@@H]3C2)s1.O=C(O)C(F)(F)F.O=C(O)C(F)(F)F,119.8
5,COC[C@@]12CCC[C@@H]1CN(C(=O)Cc1ccco1)C2,-55.3
6,CC(C)(CNC(=O)CSc1nnnn1C1CC1)c1ccccc1F,14.51
7,CC(Cn1cccn1)NC(=O)NCc1cccnc1OC1CCCC1 (stereo not drawn),11.91
8,Cc1nnc2n1CCN(C(=O)c1cc(Cl)c[nH]1)C2,-1.056
9,CCNC(=O)c1ncn2c1CN(C)S(=O)(=O)c1ccccc1-2,6.974
10,COCc1cc(CC2(NC3CCCCC3)COC2)no1,18.94
11,CCc1nc2n(n1)CC(Nc1nc(C)cc(N(C)C)n1)CC2 (stereo not drawn),2.422
12,O=C(NCC(O)c1ccsc1)Nc1cccs1 (stereo not drawn),136.4
13,Cc1cc(C)n(CC2CCCN2C(=O)c2c[nH]c(=O)c(Cl)c2)n1 (stereo not drawn),130
14,CC(NCc1ccc(OCC(N)=O)cc1)c1ccc(Cl)cc1Cl.Cl (stereo not drawn),-2.997
15,CCc1noc(CN2CCN(Cc3cccs3)CC2)n1,91.28
16,O=C(CSc1ccc(F)cc1)NS(=O)(=O)c1ccc2c(c1)OCCO2,-12.15
17,O=C(CCN1C(=O)CCC1=O)Nc1ccc(Oc2ccc(Cl)cc2)nc1,-10.42
18,CCN1CCN(C(=O)C2CCCc3[nH]ncc32)CC1 (stereo not drawn),-17.44
19,CC(C)N(C)Cc1cn2c(n1)CN(Cc1ccsc1)CC2.O=C(O)C(F)(F)F.O=C(O)C(F)(F)F,6.195
20,Cn1cc(S(=O)(=O)N2CCCC2CC(=O)c2cccs2)cn1 (stereo not drawn),-23.33
21,CCN(CC(C)C#N)C(=O)CSc1ccc(C(F)(F)F)cn1 (stereo not drawn),-16
22,NC(=O)CCC1CCCN(c2ccc3c(Cl)ccnc3c2F)C1 (stereo not drawn),-4.467
23,CCn1c(C)nnc1SCCNc1nc(C)ncc1S(C)(=O)=O,-10.91
24,COc1ccc(CN2CC[C@H]3[C@H](CO[C@H]3CNC(=O)N(C)C)C2)cc1.O=C(O)C(F)(F)F,1.388
25,N#Cc1ncn(CC(=O)Nc2cc(Cl)ccc2F)n1,-2.838
26,CN(C)C(=O)CO[C@H]1CN(Cc2cccc(F)c2)[C@@H]2CCCO[C@H]12.O=C(O)C(F)(F)F,5.103
27,Cc1cc(NC(=O)NC(C)CO)ccc1OCC(F)(F)F (stereo not drawn),-7.879

row,Structure (SMILES),Percent Effect [%]
1,CCCC(=O)N1CCC(Nc2nc(O)cc(-c3ccsc3)n2)CC1,101
2,COCC1Cn2nnc(-c3cnn(C)c3)c2CN1Cc1ccsc1.O=C(O)C(F)(F)F (stereo not drawn),97.96
3,CC(=O)c1c(O)ccnc1C(F)(F)F,-30.29
4,N#Cc1ccc(N2CCC3(CC2)CC(N2CCOCC2)CO3)cc1.O=C(O)C(F)(F)F (stereo not drawn),99.84
5,N#Cc1ccc(CNCC2CCN(CCO)CC2)cc1,-8.382
6,CCNC(=O)N1CCC(NC(=O)NCCc2cc3ccccc3o2)C1 (stereo not drawn),-2.435
7,CCOc1ccc(-c2c(C#N)c(N)nc3c2COCC3)cn1,106.3
8,COc1cccc(CN(C)Cc2ccc(C#N)cc2)c1OC,-1.171
9,CO[C@H]1CN(C(=O)c2ccc(-c3ccccc3)[nH]2)CC[C@H]1N,104.8
10,Cc1cc(C)n(Cc2ccc(-c3noc(C(=O)NC[C@@H](C)O)n3)cc2)n1,107.8
11,CN(C)C(=O)N1Cc2nnn(C)c2C(COCC2CC2)C1 (stereo not drawn),7.957
12,CC(C)(C)CCN1CCN(c2snc(Cl)c2C#N)CC1,-4.564
13,COCc1nnc2n1CCN(Cc1ccoc1)C2.O=C(O)C(F)(F)F,-3.646
14,Cc1ccccc1CNC(=O)C1CCN(Cc2nccn2C)CC1,101.3
15,NC(=O)c1ccc(N2CCCCC2)c(NC(=O)c2cncc(Br)c2)c1,8.346
16,CC(C)c1nc2n(n1)CC(NCc1ncc(-c3ccccc3)o1)CC2 (stereo not drawn),-0.3467
17,O=C(NCc1ccccn1)c1nnn(-c2ccc(Br)cc2)n1,7.96
18,CC(C)Nc1nc(O)cc(C2CC(=O)N(C3CCCCC3)C2)n1 (stereo not drawn),137.6
19,Cc1noc(C)c1CN1CCN(Cc2nccn2C)CC1,-9.314
20,CC(C)c1ccc(NC2CCCN(Cc3ccncc3)C2)cc1 (stereo not drawn),-12.89
21,Cc1nnc(SC2CCN(c3sccc3C#N)C2=O)s1 (stereo not drawn),109.2
22,CCN1CCN(C[C@@H]2CN(c3ncccc3C(F)(F)F)C[C@@H]2CO)CC1,-2.806
23,Cc1occc(=O)c1OCc1noc(C(=O)NCC(C)C)n1,118
24,CCN(CC)C(=O)Nc1ccc(C(=O)N(C)C)c(C)c1,-2.57
25,CCN1Cc2ccccc2CC2(CCN(C(=O)N(C)C)CC2)C1=O,108.4
26,CN1CCN(c2ccc(C(=O)N3CCCC(c4ncc[nH]4)C3)cc2)CC1 (stereo not drawn),-9.853
